Screens deposited in PubChem by National Center for Advancing Translational Sciences (NCATS).
In the library only some 6.1% were active in any assay of this set; here they are far more common.
D3 ag: D3 dopamine receptor (human) agonism | max activation, % | P35462 | D3R DiscoveRx beta-arrestin cells, luminescence, 90 min | AID 652048 | actives 0.58% (n = 410,000); in the data active = max activation above about 30%
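Agonist mode: compounds and dopamine controls were applied to plated cells for 90 min at 37 degrees C after an overnight attachment at 1500 cells/well. Luminescent read-out followed 30 - 60 minutes at room temperature with DiscoveRx detection reagent.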
D1 antag: antagonists of human D1 dopamine receptor. P21728. HEK293 TREx D1 cells, calcium flux, dopamine EC80; hits give low values. activity change, negative = inhibition, % at 10 µM. actives 3.2% (n = 360,000). AID 504652; in the data active = activity change below about -30%
Target sequence (P21728 whole entry, looked up): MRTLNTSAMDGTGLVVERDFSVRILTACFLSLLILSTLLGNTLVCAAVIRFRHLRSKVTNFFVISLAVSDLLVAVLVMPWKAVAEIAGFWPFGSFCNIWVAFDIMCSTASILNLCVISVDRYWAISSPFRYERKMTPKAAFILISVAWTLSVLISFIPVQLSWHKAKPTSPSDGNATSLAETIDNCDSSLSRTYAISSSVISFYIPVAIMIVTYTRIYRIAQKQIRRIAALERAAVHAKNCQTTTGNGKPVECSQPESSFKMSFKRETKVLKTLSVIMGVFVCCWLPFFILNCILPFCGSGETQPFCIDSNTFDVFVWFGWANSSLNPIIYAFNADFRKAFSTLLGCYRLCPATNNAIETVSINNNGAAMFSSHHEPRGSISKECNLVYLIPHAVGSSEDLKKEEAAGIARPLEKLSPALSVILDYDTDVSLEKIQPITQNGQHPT
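Allosteric or orthosteric antagonism assessed as attenuation of the calcium response to EC80 dopamine, added 180 s after compound, in induced HEK293 Trex D1 cells loaded with no-wash calcium dye.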
D1 potentiator: enhances dopamine response at the human D1 receptor; HEK293 TREx D1 cells, calcium flux, dopamine EC20 potentiation; actives 0.036% (n = 360,000); P21728; potentiation, % at 10 µM; AID 504651; in the data active = potentiation above about 30%
D1 agonist: human D1 receptor agonism. P21728. HEK293 T-REx D1 cells, calcium flux, agonist mode. activation, % at 2 µM. actives 1% (n = 360,000); in the data active = activation above about 30%
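Agonism was scored from calcium flux recorded over 180 s (1 read/s) after pintool compound addition, following a 10-cycle baseline. Cells were inducible force-coupled HEK293 TREx D1, plated overnight at 30 C and loaded with no-wash calcium dye.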
D3 antag: blocks the human D3 dopamine receptor; P35462; D3R cells, DiscoveRx beta-arrestin luminescence, antagonist mode; hits give low values; max response, negative = inhibition, %; actives 2.5% (n = 360,000); in the data active = max response below about -50%; inconclusive = no clear call, values can overlap the other calls
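Cells plated overnight at 1500 cells/well, then exposed to library compounds with dopamine controls for 90 minutes at 37 degrees C. DiscoveRx reagent added for 30–60 minutes at room temperature; luminescence read, quantitative HTS format.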
Each line names hits and unclear results; the compound was inactive in the other large screens; ! = not active in a repeat.

COc1ccc(N2CCN(S(=O)(=O)c3ccc(CC(C)C)cc3)CC2)cc1	none (no result: D3 antag)
CCCCS(=O)(=O)c1oc(-c2ccc(F)cc2)nc1S(=O)(=O)c1ccccc1	none (no result: D3 antag)
CCOc1ccc(CC(=O)Nc2c(C(=O)Nc3ccc(OC)cc3OC)oc3ccccc23)cc1	none (no result: D3 antag)
O=C1CC(c2ccccc2)CC(O)=C1C=NCc1ccccc1Cl (stereo unspecified)	D3 antag -92
O=C(CCCn1c(=O)c2ccccc2n(Cc2cccc(F)c2)c1=O)NCc1ccccc1Cl	none (no result: D3 antag)
O=C(NCCc1ccccc1)C1COc2ccccc2C1 (stereo unspecified)	none (no result: D3 antag)
COc1ccc(OC)c(NC(=O)c2cc3c(n(-c4ccc(Cl)cc4)c2=O)CC(C)(C)CC3=O)c1	none (no result: D3 antag)
CCOC(=O)C1=C(CN2CCN(c3ccc(Cl)cc3)CC2)NC(=O)NC1c1ccc(F)cc1 (stereo unspecified)	none (no result: D3 antag)
C=C(C)Cn1c(=O)c2c(nc3n2CCN3c2ccc(CC)cc2)n(C)c1=O	none (no result: D3 antag)
CCOc1ccc(N(C)C(=O)CS(=O)(=O)c2cccc3nsnc23)cc1	none (no result: D3 antag)
CCn1c(C)nc2cc(C(=O)OC(C(F)(F)C(F)F)C(F)(F)C(F)F)ccc21	D1 antag -37
CSc1ccc(CCNC(=O)CN2C(=O)COc3ccc(S(=O)(=O)N4CCCCCC4)cc32)cc1	none (no result: D3 antag)
COc1cccc(=O)c2c(C)n(-c3cc(C)cc(C)c3)c(C)c12	D3 antag -65
CCOC(=O)c1c(C)sc(-c2c(-c3ccccc3)[nH]c3[nH]c(=O)[nH]c(=O)c23)c1O	D1 agonist 39 (no result: D3 antag)
O=C(Nc1ccc(Nc2ccccc2)cc1)c1c(Cl)cccc1Cl	none (no result: D1 antag, D1 potentiator, D1 agonist)
COc1ccc(S(=O)(=O)NC(C)C(=O)Nc2ccccc2)cc1Cl (stereo unspecified)	none
O=C(NN1C(=O)C2C3C=CC(O3)C2C1=O)c1cccc(Br)c1 (stereo unspecified)	none (no result: D1 antag)
CC(C)COc1cccc(-c2cc(C(=O)N/N=C/c3ccncc3)c3ccccc3n2)c1	D3 ag 34
Cc1cc(=O)oc2cc(OCC(O)CN3CCN(c4ccc(F)cc4)CC3)ccc12 (stereo unspecified)	D3 antag inconclusive
Cc1ccc(CN2CCN(Cc3cnn(-c4ccc(F)cc4)c3)CC2CCO)o1 (stereo unspecified)	D3 antag inconclusive
CCc1ccc(C(=O)/C=C/c2ccc([N+](=O)[O-])o2)cc1	D3 antag -56
COc1ccc(N2C(=O)c3ccccc3NC2c2ccc(OC)c(Cn3cc([N+](=O)[O-])cn3)c2)cc1 (stereo unspecified)	D1 antag -38.0
c1ccc2c(CCC3CCNCC3)c[nH]c2c1	none (no result: D1 antag, D1 potentiator, D1 agonist, D3 antag)
Cc1ccc(CNC(=O)c2ccc(N3CCC4(CC3)CC(c3cccc(Br)c3)=NO4)c([N+](=O)[O-])c2)cc1	none
CCn1c(N2CCN(C(=O)NC3CCCCC3)CC2)nc2ccccc21	none
CCN1C(=O)CC(N2CCN(c3ccc(OC)cc3)CC2)C1=O (stereo unspecified)	none
O=C(Nc1ccccc1F)N(CCCN1CCOCC1)Cc1cc2cc3c(cc2[nH]c1=O)OCCO3	D3 antag -54.7
N#C/C(=C\c1ccccn1)c1nc2ccccc2s1	D1 agonist 148.4
CCCCN(CC)C(=O)c1nn(C)c2c1CSc1ccccc1-2	none (no result: D3 antag)
CCOc1ccc(OCCC(=O)OCC(=O)Nc2ccc3c(c2)OCO3)cc1	D1 antag -52.8
CCOC(=O)C1CCCN(CCC(=O)Nc2cccc(F)c2)C1 (stereo unspecified)	none
CC(=O)Oc1ccc(Cn2cnc3cc4ccccc4cc32)cc1	D1 antag -42
O=C1N[C@H](Cc2ccccc2)CO1	D3 antag inconclusive
COc1ccc(-n2cc(C(=O)NCCc3ccc(C)cc3)c3ccccc3c2=O)cc1	D1 antag -39 (no result: D3 antag)
COc1cccc2sc(N(CCCN(C)C)C(=O)c3ccc(S(=O)(=O)N4CCCc5ccccc54)cc3)nc12	D1 agonist 39
CCOc1c2ccc(C(=O)NCc3ccc4c(c3)OCO4)cc2nn1CC	D3 antag -52
O=C(Nc1ccc(Br)cc1F)c1ncoc1-c1ccco1	none (no result: D3 antag)
COc1ccc(OC)c(NC(=O)Cn2c(=O)cc(-c3ccccc3)c3c(C)nn(C)c32)c1	none (no result: D3 antag)
COCCCNC(=O)c1sc2nc3n(c(=O)c2c1C)CCC3	none (no result: D3 antag)
CC(C)CC(NC(=O)c1ccc(Cl)cc1)C(=O)OCC(=O)c1ccc2c(c1)NC(=O)CO2 (stereo unspecified)	D3 antag -73
Cc1nc(-c2ccc(Cl)cc2)sc1C1(C)CC(c2ccc([N+](=O)[O-])cc2)=NO1 (stereo unspecified)	D3 ag 51
CCNCc1cc(Cl)c(OCc2ccccc2)c(OCC)c1	D1 agonist 55
Cc1ccc(C)c(Cn2c3ccccc3c3cnn(CC(=O)NC4CCC(C)CC4)c(=O)c32)c1 (stereo unspecified)	none (no result: D3 antag)
CCC(=O)N(CCC(c1ccccc1)c1ccc2c(c1)OCO2)Cc1ccc(OC(C)C)cc1 (stereo unspecified)	D1 antag -53.5 (no result: D3 antag)
COc1ccccc1N1CCN(CC(O)COc2cccc3ccccc23)CC1 (stereo unspecified)	D1 antag -67!, D3 antag -99
CC(C)c1ccc(Nc2ncnc3c2nc2n3CCCC2)cc1	none (no result: D3 antag)
O=C(Cn1ccc2cc(S(=O)(=O)N3CCCCC3)ccc21)NCCc1ccccc1Cl	none (no result: D3 antag)
CCc1ccc(NC(=O)Nc2cccs2)cc1	D1 antag -37
Cc1cc(C)nc(N/N=C/c2cccc(Cl)c2)n1	none
COc1ccccc1N1CCN(CCCN2C(=O)C3CCCCN3C2=O)CC1 (stereo unspecified)	D3 antag -66 (no result: D1 antag, D1 potentiator, D1 agonist)
Cc1ccc(N2C(=O)CS(=O)(=O)C23C(=O)N(Cc2ccccc2F)c2ccccc23)cc1Cl (stereo unspecified)	none (no result: D3 antag)
CCOCCn1c(=NC(=O)c2ccc3c(c2)OCCO3)sc2cc(OCC)ccc21	D1 antag -31 (no result: D3 antag)
CC(C)(C)OC(=O)NCCCCCc1nnc(SCc2cccc(F)c2)o1	D1 antag -36
CCOCCCNC(=O)C1CCCN(c2ncnc3onc(C)c23)C1 (stereo unspecified)	none (no result: D3 antag)
CCN(Cc1ccccc1)S(=O)(=O)c1ccc(C(=O)N(CCCN(C)C)c2nc3cc4c(cc3s2)OCO4)cc1	D1 antag -66
CCc1cccc(C)c1NC(=S)N(CCN(C)C)C(C)c1ccco1 (stereo unspecified)	none
COCCNC(=O)C1CCCN(C(=O)c2ccnc(Cl)c2)CC1 (stereo unspecified)	none (no result: D1 antag, D1 potentiator, D1 agonist)
CC1CCCCN1C(=O)CSc1nc(-c2ccccc2)cn1N (stereo unspecified)	none
COc1ccccc1N1CCN(C(=O)c2c(-c3ccccc3)noc2C)CC1	none
CCOC(=O)C(C)N1C(=O)S/C(=C/c2cc(C)n(-c3ccccn3)c2C)C1=O (stereo unspecified)	D1 antag -45
CCN(CC)CCOC(=O)c1ccc(NC(=O)CCCN2C(=O)/C(=C/c3cccs3)SC2=S)cc1	D1 antag -77, D3 antag -74
CSc1ccc(CCNC(=O)c2ccc(CS(=O)Cc3ccccc3Cl)o2)cc1 (stereo unspecified)	D1 antag -38
CCCSc1ncc(Cl)c(C(=O)Nc2c(C(=O)c3ccc(F)cc3)oc3ccccc23)n1	none (no result: D3 antag)
Cc1cc(N2CCCC2)ccc1/C=C1\NC(=S)N(C)C1=O	D1 agonist 213
CCOC(=O)c1c(-c2ccccc2)csc1NC(=O)c1ccc(N2C(=O)CCC2=O)cc1	D3 ag 57
